These results are taken from PubChem BioAssay (Tox21).

Unmarked numbers belong to inactive results. Results filed as inconclusive are left out. Calls of active or inactive are those of the source. Unless noted, calls come from the whole dose curve; as a rule, active = well fitted curve in the direction sought with a large enough effect in the repeat runs; inconclusive = weak or mixed curves; inactive = no such curve, though single readings can be large; an effect the other way counts as inactive or inconclusive.

Experiment [1] in a line: A CellTox Green Cytotoxicity Assay to monitor cytotoxicity in HEK293 cells - 8 hour (AID 1224884). Note: nearly all actives have a fitted effect of over 35% in size. The method, boiled down:
(§1)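 Homogeneous no-lysis format: HEK293 cell suspension mixed with CellTox Green reagent, seeded, incubated 5 h at 37 C/5% CO2, then dosed by pintool with compound in DMSO.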

The nature of experiment [2]: qHTS RealTime-Glo MT Cell Viability Assay in HepG2 cells - 16 hour (AID 1224885). Note: nearly all actives have a fitted effect of over 50% in size. The gist of the method:
(§2)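 Tox21 10K library screened in qHTS format on HepG2 cells carrying RealTime-Glo reagents. Compounds were added after a 5 h preincubation, and the luminescent signal from continuous culture was measured repeatedly during 40 h treatment.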

A short description of experiment [3]: qHTS RealTime-Glo MT Cell Viability Assay in HEK293 cells - 8 hour (AID 1224887). Note: top concentration of the series differs between compounds; nearly all actives have a fitted effect of over 50% in size. The method, boiled down: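 Measured as luminescence from the same continuously cultured HEK293 wells at successive time points (0, 8, 16, 24, 32, 40 h) after compound addition. Reagent present from seeding; dosing at 5 h; incubation 37 C.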
(In general: qHTS replaces the single test concentration by a dilution series.)

The nature of experiment [4]: A CellTox Green Cytotoxicity Assay to monitor cytotoxicity in HEK293 cells - 16 hour (AID 1224888). Note: nearly all actives have a fitted effect of over 35% in size. The gist of the method: as §1
Experiment [5] is described as follows: qHTS RealTime-Glo MT Cell Viability Assay in HepG2 cells - 0 hour (AID 1224889). Note: nearly all actives have a fitted effect of over 50% in size. The gist of the method: as §2
Experiment [6] is described as follows: A CellTox Green Cytotoxicity Assay to monitor cytotoxicity in HepG2 cells - 8 hour (AID 1224890). Note: nearly all actives have a fitted effect of over 45% in size. The gist of the method: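 Fluorescent DNA-binding dye, 600 HepG2 cells/well, 5 h preincubation then compound in DMSO; same plates read at 0–40 h, 37 C.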
Experiment [7] is described as follows: qHTS assay to identify small molecule antagonists of the estrogen receptor alpha (ER-alpha) signaling pathway using the BG1 cell line in the presence of 0.1 nM 17-beta-estradiol - cell viability counter screen (AID 1259241). Note: nearly all actives have a fitted effect of over 40% in size. The gist of the method: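 Viability in VM7Luc4E2 cells after 22 hr compound exposure under 0.1 nM 17beta-estradiol stimulation, by CellTiter-Fluor.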

Experiment [8] can be described thus: qHTS assay to identify small molecule antagonists of the androgen receptor (AR) signaling pathway using the MDA cell line in the presence of 0.5 nM R1881 - cell viability counter screen (AID 1259242). Note: nearly all actives have a fitted effect of over 45% in size. The gist of the method:
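Human breast carcinoma MDA-kb2 cells, cultured without CO2, receive compounds alongside 0.5 nM (final) R1881 agonist. After 16 hr at 37C, viability is taken as live-cell protease signal.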

Experiment [9] deals with Androgen receptor (Homo sapiens) (UniProt P10275). Nature of the experiment: qHTS assay to identify small molecule antagonists of the androgen receptor (AR) signaling pathway using the MDA cell line in the presence of 0.5 nM R1881 (AID 1259243). Note: nearly all actives have a fitted effect of over 50% in size. The gist of the method: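 Cells: MDA-kb2 (MMTV-luc). Stimulus: 0.5 nM R1881. Time: 16 hr, 37C, no CO2. Detection: ONE-Glo luminescence after 30 min at RT.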
Androgen receptor (Homo sapiens), sequence (P10275 whole entry, looked up): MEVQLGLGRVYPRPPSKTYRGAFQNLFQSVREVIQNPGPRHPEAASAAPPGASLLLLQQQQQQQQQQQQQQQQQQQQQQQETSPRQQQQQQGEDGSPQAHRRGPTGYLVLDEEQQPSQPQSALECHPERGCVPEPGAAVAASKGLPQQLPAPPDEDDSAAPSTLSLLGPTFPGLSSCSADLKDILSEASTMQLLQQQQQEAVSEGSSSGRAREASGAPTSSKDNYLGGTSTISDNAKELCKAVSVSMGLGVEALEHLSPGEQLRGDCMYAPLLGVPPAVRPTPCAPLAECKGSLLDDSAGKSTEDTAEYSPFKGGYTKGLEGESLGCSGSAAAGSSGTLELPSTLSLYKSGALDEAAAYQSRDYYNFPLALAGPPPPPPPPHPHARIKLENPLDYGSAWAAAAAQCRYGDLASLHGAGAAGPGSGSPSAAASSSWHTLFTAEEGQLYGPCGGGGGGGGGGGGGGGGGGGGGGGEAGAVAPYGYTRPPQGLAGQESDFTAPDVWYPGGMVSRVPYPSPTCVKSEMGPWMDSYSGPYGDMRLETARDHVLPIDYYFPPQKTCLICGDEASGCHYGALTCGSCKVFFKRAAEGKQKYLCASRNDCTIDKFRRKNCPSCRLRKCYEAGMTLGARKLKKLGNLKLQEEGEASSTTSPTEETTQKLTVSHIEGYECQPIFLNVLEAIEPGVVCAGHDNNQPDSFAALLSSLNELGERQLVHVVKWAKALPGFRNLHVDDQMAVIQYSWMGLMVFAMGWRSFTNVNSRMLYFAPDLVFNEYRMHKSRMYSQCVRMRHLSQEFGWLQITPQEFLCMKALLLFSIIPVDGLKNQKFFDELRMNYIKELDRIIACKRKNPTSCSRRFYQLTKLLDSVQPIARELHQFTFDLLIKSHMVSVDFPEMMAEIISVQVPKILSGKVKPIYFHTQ

Experiment [10] has as its target Estrogen receptor (Homo sapiens) (UniProt P03372). The experiment in a line: qHTS assay to identify small molecule antagonists of the estrogen receptor alpha (ER-alpha) signaling pathway using the BG1 cell line in the presence of 0.1 nM 17-beta-estradiol (AID 1259244). Note: nearly all actives have a fitted effect of over 50% in size. Note: potency is the fitted concentration of half-maximal effect. The gist of the method: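 Seeding of stripped-serum-adapted VM7Luc4E2 cells, 24 h attachment, compound transfer, then 0.1 nM final 17beta-estradiol; after 22 h incubation, ONE-Glo reagent and luminescence reading.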

Experiment [11] is described as follows: qHTS assay to identify small molecule HDAC inhibitors (AID 1259364).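 Note: wild-type HCT-116 cells with endogenous class I/II HDAC activity; top concentration of the series differs between compounds; nearly all actives have a fitted effect of over 45% in size.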 The method, boiled down: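 After a 2 hr compound incubation (37C, 5% CO2), HCT-116 cells seeded at 1,500/well the day before received HDAC-Glo reagent; signal read as luminescence after 30 min at room temperature.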
Experiment [12] in a line: qHTS assay to identify small molecule HDAC inhibitors - cell viability counter screen (AID 1259365). The method, boiled down:
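Cytotoxicity was gauged in wild-type HCT-116 cells after a brief 2hr treatment with DMSO-dissolved compounds at 37C and 5% CO2, using CellTiter-Glo luminescence developed for 30min at room temperature.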

Experiment [13] is described as follows: qHTS assay to identify small molecule antagonists of the sonic hedgehog signaling (Shh) pathway - cell viability counter screen (AID 1259367). Note: nearly all actives have a fitted effect of over 55% in size. Note: potency is the fitted concentration of half-maximal effect. The gist of the method:
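Cytotoxicity was assessed in parallel with Shh reporter activity by measuring live-cell protease fluorescence (CellTiter-Fluor) in NIH/3T3 cells stably carrying Gli1-Luc, treated with compound under conditioned medium stimulation for 23 hr plus 1 hr reagent incubation.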

The nature of experiment [14]: qHTS assay to identify small molecule agonists of the sonic hedgehog signaling (Shh) pathway (AID 1259368; calls by dose curve;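 note: NIH/3T3-derived 3T3Gli1-Luc cells carrying a stable Gli1-driven firefly luciferase reporter; series mostly up to about 92 µM; nearly all actives have a fitted effect of over 15% in size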). The method, boiled down: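 Stable NIH/3T3 Gli1-Luc reporter clone; 24 hr cpd exposure after a 4 hr settling period; luminescence endpoint.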
Experiment [15] can be described thus: qHTS assay to identify small molecule antagonists of the sonic hedgehog signaling (Shh) pathway (AID 1259369; calls by dose curve; note: nearly all actives have a fitted effect of over 45% in size; note: potency is the fitted concentration of half-maximal effect). The gist of the method: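 Gli1 transcriptional reporter (firefly Luc) in NIH/3T3 background, conditioned-medium activated. 24hr exposure, luminescence endpoint.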
The target of experiment [16] is Estrogen receptor beta (Homo sapiens) (UniProt Q92731). The experiment in a line: qHTS assay to identify small molecule agonists of the estrogen receptor beta (ER-beta) signaling pathway (AID 1259377; active = well fitted activation curve with a large enough effect in the signal ratio in the repeat runs, not every such curve was filed as active; the % refers to the signal ratio). The gist of the method:
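Measured by fluorescence intensity from a B/G FRET beta-lactamase substrate (2 h, room temperature) in ER-beta-UAS-bla HEK293T cells treated with DMSO-dissolved compounds for 16 hr at 37C and 5% CO2.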

Experiment [17] has the same target. The experiment in a line: qHTS assay to identify small molecule antagonists of the estrogen receptor beta (ER-beta) signaling pathway (AID 1259378; active = well fitted inhibition curve with a large enough effect in the signal ratio in the repeat runs, not every such curve was filed as active; the % refers to the signal ratio; note: potency is the fitted concentration of half-maximal effect). The gist of the method:
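ER-beta-UAS-bla HEK293T (GripTite) cells in 2% charcoal-stripped FBS medium were preincubated 6 hr at 37C, dosed with compound, then stimulated with 1 nM E2 (final) for 16 hr; beta-lactamase reporter read by B/G FRET fluorescence after 2 hr substrate loading.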

Experiment [18] is described as follows: qHTS RealTime-Glo MT Cell Viability Assay in HEK293 cells - 24 hour (AID 1224886). The method, boiled down:
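Luminescence generated by NanoLuc from substrate produced by living HEK293 cells served as the viability signal. Each value reflects the reading at its stated time point during continuous 40 h compound exposure at 37 C.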

A short description of experiment [19]: qHTS assay to identify small molecule phospholipidosis (PLD) inducers (AID 1259344; active = well fitted curve in the direction sought with a large enough effect; an effect the other way counts as inactive or inconclusive). The gist of the method:
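Cells (HepG2, 900 per well) attach for 4 h, receive LipidTOX Red and compound together, incubate 24 h at 37 C, are fixed 30 min with paraformaldehyde/Hoechst, then imaged at one site per well.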

Experiment [20] can be described thus: qHTS assay to identify small molecule agonists of the sonic hedgehog signaling (Shh) pathway - cell viability counter screen (AID 1259366). Note: nearly all actives have a fitted effect of over 50% in size. The method, boiled down:
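Stable Gli1-Luc NIH/3T3 clone, 2,000 cells/well. Compound exposure 24hr at 37C. Read-out: CellTiter-Fluor fluorescence.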

Estrogen receptor (Homo sapiens), sequence (P03372 whole entry, looked up): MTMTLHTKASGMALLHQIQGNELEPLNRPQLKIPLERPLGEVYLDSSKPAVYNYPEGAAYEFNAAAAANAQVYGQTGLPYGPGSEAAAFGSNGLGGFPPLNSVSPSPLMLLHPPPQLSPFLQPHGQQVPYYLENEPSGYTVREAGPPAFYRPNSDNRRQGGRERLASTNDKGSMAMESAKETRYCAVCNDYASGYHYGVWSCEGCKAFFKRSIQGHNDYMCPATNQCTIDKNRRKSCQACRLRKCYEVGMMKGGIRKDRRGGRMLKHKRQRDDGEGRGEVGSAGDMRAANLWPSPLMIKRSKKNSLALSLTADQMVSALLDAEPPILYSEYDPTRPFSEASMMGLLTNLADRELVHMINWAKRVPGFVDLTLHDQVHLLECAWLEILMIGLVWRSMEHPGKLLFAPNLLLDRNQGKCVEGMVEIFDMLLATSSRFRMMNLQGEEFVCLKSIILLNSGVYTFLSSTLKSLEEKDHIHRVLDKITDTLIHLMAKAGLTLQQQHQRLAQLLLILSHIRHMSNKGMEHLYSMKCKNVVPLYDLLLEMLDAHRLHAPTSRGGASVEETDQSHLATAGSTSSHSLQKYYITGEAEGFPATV
Estrogen receptor beta (Homo sapiens), sequence (Q92731 whole entry, looked up): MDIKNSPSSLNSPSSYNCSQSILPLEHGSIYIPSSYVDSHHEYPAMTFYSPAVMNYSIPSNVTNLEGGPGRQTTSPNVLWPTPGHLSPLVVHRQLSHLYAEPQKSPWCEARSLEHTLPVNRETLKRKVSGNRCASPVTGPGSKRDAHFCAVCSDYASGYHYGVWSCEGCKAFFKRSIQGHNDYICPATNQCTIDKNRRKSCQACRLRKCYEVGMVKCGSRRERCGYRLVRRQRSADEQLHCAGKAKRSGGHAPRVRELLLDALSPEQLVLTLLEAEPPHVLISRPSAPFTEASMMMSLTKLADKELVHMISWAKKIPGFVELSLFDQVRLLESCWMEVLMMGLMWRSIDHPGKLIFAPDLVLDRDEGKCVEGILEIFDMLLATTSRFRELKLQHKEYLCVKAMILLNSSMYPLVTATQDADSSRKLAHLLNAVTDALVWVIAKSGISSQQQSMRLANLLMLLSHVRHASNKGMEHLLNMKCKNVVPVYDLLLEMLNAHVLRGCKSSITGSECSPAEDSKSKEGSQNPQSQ

As for `O=[N+]([O-])c1ccc(CO)cc1`, the Potency result in [1], in experiment [2], in experiment [3], in [4], in [5] and in experiment [6] was “inactive” each time. The Potency entry in experiment [7], in [8], in [9], in experiment [10], in experiment [11] and in [12] was “inactive” throughout. In addition, the Potency result in experiment [13], in [14], in experiment [15] and in [17] was “inactive” each time. Further, the outcome in experiment [16] was inactive.
As for `C/C(=N\[Si](C)(C)C)O[Si](C)(C)C`, the Potency result in experiment [1], in experiment [2], in experiment [18], in [4], in experiment [5] and in experiment [6] was “inactive” throughout. For the same compound, the Potency result in experiment [7], in experiment [8], in experiment [9], in experiment [10], in experiment [11] and in experiment [12] was “inactive” throughout. Also, the Potency result in [13], in experiment [14] and in experiment [15] was “inactive” in each case.
Take `c1ccc2occc2c1`: the Potency result in experiment [1], in experiment [2], in experiment [18], in experiment [5], in [6] and in experiment [7] was “inactive” each time. Also, the Potency entry in experiment [8], in experiment [19], in [11], in [12], in experiment [20] and in experiment [13] was “inactive” throughout. The Potency result in experiment [14] is “inactive”. The Potency in experiment [10] is 68.6 µM (active).
Turning to `Cc1c[nH]c(=O)[nH]c1=O`, the Potency result in experiment [1], in experiment [2], in [18], in [4], in [5] and in experiment [6] was “inactive” each time. For the same compound, the Potency entry in [7], in [8], in [9], in [10], in experiment [11] and in experiment [13] was “inactive” in each case. Also, the Potency entry in experiment [14], in experiment [15] and in experiment [17] was “inactive” in each case.
With `CC/C=C(\C)C=O`, the Potency entry in experiment [1], in [2], in experiment [3], in experiment [4], in [5] and in experiment [6] was “inactive” in each case. Further, the Potency result in [7], in experiment [8], in experiment [10], in experiment [11], in experiment [12] and in [20] was “inactive” each time. Further, the Potency result in experiment [13], in [14] and in experiment [15] was “inactive” in each case.
`CSc1ccc(O)cc1C`: the Potency entry in experiment [1], in experiment [2], in [18], in [4], in experiment [5] and in [6] was “inactive” throughout. Besides, the Potency result in [8], in experiment [11] and in experiment [14] was “inactive” each time. Moreover, the values for the Potency in experiment [13], in experiment [15] and in experiment [17] were 27.3 µM (active), 13.7 µM (active) and 54.5 µM (active), respectively.
On to `NC(=O)C1CO1` (centres undefined), for which the Potency result in experiment [1], in [2], in [18], in [4], in experiment [5] and in experiment [6] was “inactive” throughout. Moreover, the Potency result in experiment [7], in experiment [8], in experiment [9], in experiment [10], in experiment [11] and in experiment [13] was “inactive” each time. Also, the Potency result in [14], in experiment [15] and in experiment [17] was “inactive” each time. Also, in experiment [16], the compound was classed as inactive.
As for `C=CC(=O)O[C@H]1C[C@@H]2CC[C@@]1(C)C2(C)C`, the Potency result in experiment [1], in [2], in experiment [18], in experiment [4], in experiment [5] and in experiment [6] was “inactive” in each case. The Potency result in experiment [7], in experiment [8], in experiment [10], in experiment [11], in experiment [20] and in experiment [13] was “inactive” in each case. The Potency result in experiment [14] and in experiment [17] was “inactive” each time. In addition, the result in [16] was inactive.
